# High-throughput results: PubChem, National Center for Advancing Translational Sciences (NCATS)
# ELG1 DNA repair = blocks ELG1-dependent DNA repair in HEK293T cells | HEK293T ELG1-luciferase reporter, luminescence, 16 h; DNA damage induced by 5-fluorouridine | actives 2.3% (n = 330,000) | Potency, µM (series often up to 46.1 µM), for the others: at the highest dose activity change, negative = inhibition, actives largely listed as inhibitors; also: % is scaled to controls: 0 for no effect and ±100 for the full control effect; nearly all actives have a fitted effect of over 55% in size
#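 Quantitative HTS, concentration-response format. 2,000 cells/well co-treated with 5-fluorouridine and compound, 16 hr in 5% CO2 at 37 °C; ONE-Glo luminescence read after 30 min.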
# SW480 rerep = DNA re-replication induction in SW480 cells; SW480 DNA re-replication, Hoechst DNA content imaging, 48 h; Potency, µM (highest dose often 46.1 µM), for the others: at the highest dose re-replication activation, actives largely listed as activators; actives 1.8% (n = 340,000); AID 624297; also: % of control where 0% means no effect; nearly all actives have a fitted effect of over 55% in size
#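 SW480 cells exposed to compounds for 48 hr at 37 C, 5% CO2, then Hoechst-stained 40 min. Nuclear DNA content imaged by fluorescence scanning (405 nm excitation, 500-530 nm emission); re-replication scored as increased high-intensity nuclei.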
# KB-V1 MDR tox = KB-V1 MDR subline cytotoxicity | KB-V1 MDR cells viability, CellTiter-Glo, 72 h | Potency, µM (doses to about 46.1 µM), usual class: cytotoxic | actives 3.4% (n = 400,000) | AID 1347076; also: % is scaled to controls: 0 for no effect and ±100 for the full control effect; nearly all actives have a fitted effect of over 60% in size
#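 Cells of the MDR subline KB-V1 are plated, dosed with compound at multiple concentrations, and incubated 72 h at 37 degrees C; CellTiter-Glo is then added and luminescence read after 10 min.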
# MCF10A rerep = induces DNA re-replication in MCF 10a normal breast cells; Potency, µM (doses to about 46.1 µM), for inactives: top-dose activity, positive = re-replication, usual class: activators; MCF 10A DNA re-replication, Hoechst nuclear intensity, 48 h; actives 2.9% (n = 350,000); AID 624296; also: % of control where 0% means no effect; nearly all actives have a fitted effect of over 50% in size
# KB-3-1 cytotox = KB-3-1 parental cell cytotoxicity; Potency, µM (doses to about 46.1 µM), usual class: cytotoxic; AID 1347075; actives 1.4% (n = 400,000); KB-3-1 viability, CellTiter-Glo ATP luminescence, 72 h; also: % is scaled to controls: 0 for no effect and ±100 for the full control effect; nearly all actives have a fitted effect of over 60% in size
#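 Cytotoxicity measured as CellTiter-Glo luminescence after 72 h at 37 C. Compound titrations were pinned onto drug-naive KB-3-1 parental adenocarcinoma cells grown in DMEM with 10% FBS, and normalized data fitted to concentration-response curves.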
# An asterisk follows results filed as active; i = inactive; ? = inconclusive; . = no result given; [ ] = remark or other dose. Only some compounds are listed: those with a hit (about 8.1% of all), similar ones and a draw of the others. Calls follow the shape of the dose curve; as a rule, active = well fitted curve in the direction sought with a large enough effect; inconclusive = small, poorly fitted or top-dose-only effect, or another doubt; inactive = no such curve, though single readings can be large; an effect the other way counts as inactive or inconclusive. Potency is read from the fitted curve at half-maximal effect.
SMILES,ELG1 DNA repair,SW480 rerep,KB-V1 MDR tox,MCF10A rerep,KB-3-1 cytotox
CCCCN(C)CC(O)Cn1cc(/C=C/C(=O)c2ccc(OC)c(OC)c2)c2ccccc21 (stereo not given),.,.,i,.,?
Cc1cc(C(=O)OCC(=O)NC2CCS(=O)(=O)C2)c(C)n1-c1ccccc1 (stereo not given),-22.5%,2.2%,16.4µM*,-3.5%,?
COc1ccccc1NC(=O)N(Cc1ccco1)Cc1cc2cccc(C)c2[nH]c1=O,?,12.5%,i,?,?
O=C(O)CC/C=C\CC[C@@H]1[C@@H](N2CCCCC2)[C@@H](O)C[C@@H]1OCc1ccc(-c2ccccc2)cc1,.,-0.2%,.,8.0%,.
CCC[N+](C)(C)c1ccc(/C=C/c2ccncc2)cc1,.,.,i,.,1.46µM*
CCC(C)NC(=O)c1c(N)n(/N=C/c2ccccn2)c2nc3ccccc3nc12 (stereo not given),?,16.4µM*,20.6µM*,?,i
CCn1cc(C(=O)O)c(=O)c2cc(F)c(N3CCN(C(=S)Nc4ccccc4OC)CC3)cc21,-7.4%,-1.7%,i,0.5%,?
COc1ccc(CNc2nc(C)c([N+](=O)[O-])c(C)c2C#N)cc1,-13.5%,-9.4%,i,7.1%,i
Cc1ccnc(NC(=S)N2CCN(c3ccc(C#N)cc3)CC2)c1,.,.,i,.,i
CCCCc1ccc(NC(=S)NCc2cccnc2)cc1,6.4%,-16.8%,14.6µM*,?,?
Cc1ccc(C2CC2C(=O)NNC(=S)Nc2cccc(Cl)c2)cc1 (stereo not given),-18.2%,-1.9%,i,22.5%,i
CNc1ccccc1C(C)(C)c1cc(-c2cccc([N+](=O)[O-])c2)no1,1.46µM*,?,i,?,i
C(=Nn1cnnc1)c1ccc2c(c1)CCC2,.,.,?,.,16.4µM*
COc1ccc(/C=C/C(=O)Nc2ccc(C(N)=O)cc2)cc1OC,0.0%,?,i,?,i
Cc1ccc2nc(-c3ccccc3)cc(C(=O)N3CCc4ccccc4C3)c2c1,-3.4%,6.6%,i,?,i
CCOC(=O)C1CCCN(C(=O)c2ccccc2SCCOC)C1 (stereo not given),1.8%,?,i,20.6µM*,i
COc1ccc(-n2cnc3cc([N+](=O)[O-])ccc32)cc1,-8.6%,1.8%,i,0.9%,i
CCCC1CCc2c(sc(NC(=O)OCC)c2C#N)C1 (stereo not given),?,10.3µM*,5.8µM*,?,?
COc1ccc(S(=O)(=O)N2CCOCC2)cc1NC(=O)CSc1ccc(F)cc1,?,-9.1%,i,-6.1%,i
CC(C)N1C/C(=C/c2cccnc2)C(=O)/C(=C/c2cccnc2)C1,?,?,14.6µM*,1.16µM*,?
CCc1nc2ccc(C(=O)NCc3ccc(OC)cc3)cn2c1N(CCC(C)C)CCN(C)C,.,.,i,.,i
COc1ccc(/C=C/C(=O)Nc2ccc(-n3nncc3-c3ccccc3)cc2)cc1OC,14.6µM*,-3.2%,?,5.2%,i
O=C(Oc1ccc(Cl)c2cccnc12)C12CC3CC(CC(C3)C1)C2,?,-5.7%,i,18.4µM*,i
Cc1ccc(C(=O)N/C(=C\c2ccc(-c3ccc(Cl)cc3)o2)C(=O)NCCCN(C)C)cc1,?,18.4µM*,i,?,?
N/N=C/C(=N\Nc1ccc(Cl)cc1)C(=O)c1ccncc1,15.2%,10.3µM*,i,-2.1%,i
SMILES,ELG1 DNA repair,SW480 rerep,KB-V1 MDR tox,MCF10A rerep,KB-3-1 cytotox
COc1cc(C2CC(=O)Nc3c2c(=O)n(C)c(=O)n3C)cc(OC)c1OC (stereo not given),.,.,i,.,i
COCc1ccc(-c2c(-c3ccsc3)oc(=O)c3cc(OC)c(OC)cc23)cc1,?,1.4%,?,3.66µM*,?
CC(C)C(=O)Nc1nnc(CSCc2ccccc2F)s1,?,-3.3%,18.4µM*,2.3%,i
CCOC(=O)c1c(C)[nH]c(C(=O)OCC(=O)NCc2ccc(OC)c(OC)c2)c1C,?,18.7%,20.6µM*,22.8%,?
COc1ccc(-c2csc(-c3cccnc3)n2)cc1C,?,-67.1%,?,-2.2%,i
O=C(NCc1cnc2ccccn12)C1CCC(=O)N(Cc2cccc(F)c2)C1 (stereo not given),26.2%,-14.2%,i,-3.4%,i
